# IL-1B inflam inh = qHTS for Inhibitors of Inflammasome Signaling: IL-1-beta AlphaLISA Primary Screen. THP-1 LPS/ATP IL-1B secretion, AlphaLISA, 16 h; stronger effect = lower value. activity change, % at 57.5 µM. 360,000 tested, 4.7% active; in the data active means activity change below about -50%; inconclusive means mostly about -30% to -49%
#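 Secreted IL-1B measured by AlphaLISA bead assay after 16 h compound exposure of THP-1 cells; compounds (final up to 57.5 uM) added 1 h before LPS (250 ng/mL) and ATP (1.25 mM) stimulation; lower signal means less secretion.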
# Giardia kill = Small Molecules that selectively kill Giardia lamblia: qHTS; Giardia lamblia trophozoite viability; activity change, % at 7.66 µM, hits read low; 340,000 tested, 0.15% active; AID 540267, 2011; in the data active means activity change below about -80%; inconclusive means between about -30% and that limit;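 further: parasites exposed to compound for two days anaerobically before the ATP read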
#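 Killing of trophozoites was scored by loss of ATP luminescence after a 48 hrs anaerobic exposure to compounds at 37 deg C, using 100 cells per well.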
# ELG1 repair inh = qHTS screen for small molecules that inhibit ELG1-dependent DNA repair in human embryonic kidney (HEK293T) cells expressing luciferase-tagged ELG1; Potency, µM (titrated, usually from 46.1 µM), inactives show top-dose activity change, negative = inhibition, most hits filed as inhibitors; 330,000 tested, 2.3% active; AID 504467, 2011; HEK293T ELG1-luciferase reporter, luminescence, 16 h; DNA damage induced by 5-fluorouridine; further: potency means the concentration at half of the fitted maximal effect; nearly all actives have a fitted effect of over 55% in size
#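 DMSO vehicle served as the neutral condition. Each well held 2,000 cells given 5-fluorouridine plus compound; after 16 hr at 37 °C/5% CO2, ONE-Glo was added and luciferase measured 30 min later.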
# DT40 TDP1 no CPT = qHTS for Inhibitors of human tyrosyl-DNA phosphodiesterase 1 (TDP1): qHTS in cells in absence of CPT | 420,000 tested, 15% active | AID 686978, 2013 | Potency, µM (titrated, usually from 46.2 µM), for inactives: at the top dose activity change, negative = growth inhibition, hits mostly inhibitors | DT40 Tdp1-/- hTDP1 cells, no CPT, ATP luminescence, 48 h; further: potency means the concentration at half of the fitted maximal effect; nearly all actives have a fitted effect of over 55% in size
#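 Growth kinetics read by CellTiter-Glo luminescence after ≥48 hr at 37 °C. Cells: DT40 Tdp1-/- stably carrying human TDP1, 400 per well, compound exposure in the absence of CPT (DMSO vehicle).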
# TDP1 inh = qHTS Assay for Inhibitors of Tyrosyl-DNA Phosphodiesterase (TDP1) | Potency, µM (doses to about 130 µM), without a hit: top-dose activity change, negative = inhibition, most hits filed as inhibitors | Tyrosyl-DNA phosphodiesterase 1 (Homo sapiens), Q9NUW8 | recombinant TDP1, AlphaScreen DNA substrate cleavage | 350,000 tested, 0.28% active; further: potency means the concentration at half of the fitted maximal effect; nearly all actives have a fitted effect of over 40% in size
# Target sequence (Q9NUW8 whole entry, looked up): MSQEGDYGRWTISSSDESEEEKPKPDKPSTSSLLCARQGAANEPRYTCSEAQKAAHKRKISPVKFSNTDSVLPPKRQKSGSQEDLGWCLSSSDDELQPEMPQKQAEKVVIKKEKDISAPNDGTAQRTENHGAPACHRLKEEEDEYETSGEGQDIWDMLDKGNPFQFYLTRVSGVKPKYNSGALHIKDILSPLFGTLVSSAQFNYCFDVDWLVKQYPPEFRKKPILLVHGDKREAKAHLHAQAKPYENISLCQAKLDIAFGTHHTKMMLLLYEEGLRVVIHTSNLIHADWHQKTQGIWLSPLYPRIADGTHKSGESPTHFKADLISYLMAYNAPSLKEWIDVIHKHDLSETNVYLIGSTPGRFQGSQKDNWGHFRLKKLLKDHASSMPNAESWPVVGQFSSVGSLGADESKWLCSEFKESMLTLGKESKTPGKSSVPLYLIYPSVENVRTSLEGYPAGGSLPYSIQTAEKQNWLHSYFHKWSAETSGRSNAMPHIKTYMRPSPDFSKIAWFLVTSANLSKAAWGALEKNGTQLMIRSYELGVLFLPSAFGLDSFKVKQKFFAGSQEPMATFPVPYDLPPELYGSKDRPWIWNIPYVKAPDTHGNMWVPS
#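 Recombinant E. coli-expressed Tdp1 (1 nM) preincubated with compound 15 min at RT, then 5'-biotin/3'-phosphotyrosine-FITC DNA substrate (15 nM) added for 5 min. AlphaScreen beads (10 ug/ml) added, 10 min RT; tyrosine-FITC cleavage read as signal loss.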
# TDP1 cell CPT = qHTS for Inhibitors of human tyrosyl-DNA phosphodiesterase 1 (TDP1): qHTS in cells in presence of CPT | chicken DT40 Tdp1-/-;hTDP1 cells + 20 nM CPT, ATP luminescence, 48 h | Potency, µM (top dose mostly 46.2 µM), for the others: top-dose activity change, negative = growth inhibition, most hits filed as inhibitors | 420,000 tested, 12% active | AID 686979, 2013; further: potency means the concentration at half of the fitted maximal effect; nearly all actives have a fitted effect of over 55% in size
#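 Cell growth measured by CellTiter-Glo luminescence after a minimum 48 h, 37 C compound exposure with 20 nM CPT in Tdp1-knockout DT40 cells stably expressing hTDP1, seeded 400/well; qHTS titration format.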
# Starred values were filed as active, the others as inactive; ? = inconclusive; . = not tested or not shown; [ ] = remark or other dose. In the library only some 19% were active in any assay of this set; here they are far more common. Unless noted, the call rests on the fitted dose curve; in most records, active means well fitted curve in the direction sought with a large enough effect; inconclusive means small, poorly fitted or top-dose-only effect, or another doubt; inactive means no such curve, though single readings can be large; an effect the other way counts as inactive or inconclusive. On the % scale 0 is the no-effect control and ±100 the full control effect.
SMILES,IL-1B inflam inh,Giardia kill,ELG1 repair inh,DT40 TDP1 no CPT,TDP1 inh,TDP1 cell CPT
Cc1ccc(S(=O)(=O)C(CNC(=O)C(=O)NCCc2ccccc2)c2ccco2)cc1 (stereo not given),.,.,.,?,8%,?
O=C(COC(=O)C1=NN(c2ccccc2)C(=O)CC1)NCc1ccccc1Cl,13,7,8%,5%,-2%[56.1 µM],9%
COc1cc(C(C)=O)ccc1Oc1ncnc2c1cnn2-c1ccc(C)c(C)c1,-13,-25,16%,15µM*,0%,12µM*
CCN(CC)c1ccc(C(=O)NN)cc1,-52*,14,-5%,-3%,-3%,28%
O=C(CSc1nc2ncc(Br)cc2[nH]1)Nc1ccccc1-c1ccccc1,-7,4,?,?,2%,16µM*
O=C(Cn1ccc2ccccc2c1=O)NCCC(=O)N1CCN(c2cccc(Cl)c2)CC1,6,12,?,?,6%,15µM*
Cc1ccc(C)c(N2CCN(CCCNC(=O)c3cnn(-c4ccccc4Cl)c3C3CCN(C(=O)OC(C)(C)C)CC3)CC2)c1,.,.,.,4.6µM*,7%,4.6µM*
COc1ccc(CCN(C)C2CCCN(S(=O)(=O)c3ccc(C)cc3)C2)cc1OC (stereo not given),-1,-15,-18%,?,.,?
O=C1ON=C(c2cccc([N+](=O)[O-])c2)/C1=C/c1ccc(O)cc1,-100*,27,?,13µM*,-1%,12µM*
CCOc1ccc(Nc2ncnc3onc(-c4ccc(Cl)cc4)c23)cc1,.,.,.,?,-6%,?
COc1ccc(/C=C2\CCc3ccccc3C2=O)cc1O,10,?,?,0.82µM*,6%,0.52µM*
CCCN(CCC)CCCNC(=O)C1CCCN(Cc2nc(-c3ccc(Cl)cc3)oc2C)C1 (stereo not given),.,.,.,9.2µM*,0%,12µM*
O=c1[nH]c2cc3c(cc2cc1CN(CCc1ccccc1)C(=S)NCCCN1CCOCC1)OCCO3,-11,-17,.,21µM*,.,?
C[C@@]12C(=O)Nc3cc(F)c(F)cc3C(=O)N1[C@H]1c3ccccc3OC[C@@H]1[C@@H]2c1ccccc1,-63*,8,.,18µM*,.,?
COC(=O)[C@@]12C[C@@H](CC(=O)NCc3cccc(C(F)(F)F)c3)C(=O)N(Cc3cccc4ccccc34)C1=CCC(C)(C)C2,0,.,.,16µM*,.,16µM*
N=C1N=C(N)c2cc3ccccc3cc21,.,.,.,24µM*,12%,?
CCN1CC(c2ccccc2)C(c2ccc(Cl)cc2)=N1 (stereo not given),-2,3,4%,-29%,2%,-24%
NCCCC[C@H](NC(=O)CNC(=O)[C@@H]1CCCN1C(=O)[C@H](Cc1ccc(O)cc1)NC(=O)CN)C(=O)N[C@@H](Cc1ccccc1)C(=O)O,.,.,.,.,7%,.
C(=C\c1ccncc1)/c1ccccc1,0,-3,?,10%,-4%,-3%
O=C(COC(=O)Cc1ccccc1F)Nc1ccc(SC(F)F)cc1,-2,16,10%,-15%,-2%,8%
CCOc1ccc(CCNC(=O)C2CCCN(S(=O)(=O)N(C)c3ccc(F)cc3)C2)cc1 (stereo not given),.,.,.,21µM*,-5%,21µM*
CCOc1ccc2nc(NC(=O)CN3CCC(n4nnc5cc(F)ccc54)CC3)sc2c1,?,3,9.2µM*,?,10%,?
O=C(Nc1ccc([N+](=O)[O-])cc1)NN1CCCCCC1,-99*,-3,.,15µM*,.,23µM*
Cc1cccc(Oc2nc3ccccn3c(=O)c2/C=C(\C#N)C(=O)NC2CCS(=O)(=O)C2)c1C (stereo not given),-99*,19,?,?,12%[0.0935 µM],?
COc1cccc(C2NC(=S)NC(C)=C2C(=O)c2ccccc2)c1OC (stereo not given),58,6,15%,10µM*,-2%,?
SMILES,IL-1B inflam inh,Giardia kill,ELG1 repair inh,DT40 TDP1 no CPT,TDP1 inh,TDP1 cell CPT
O=C(NCc1ccccn1)c1ccc(OC2CCN(Cc3ccc(CO)o3)CC2)cc1,3,-6,-5%,-12%,4%,-8%
Cc1ccc(S(=O)(=O)N2CCN(c3nc(-c4ccnnc4)nc4ccccc34)CC2)cc1,.,-3,.,16µM*,-1%,?
Cc1ccc(C)c(Cn2c(=O)n(Cc3ccccc3)c(=O)c3sc4ccccc4c32)c1,.,.,.,2%,6%,6%
CCOC(=O)C(=O)C1(C(=O)OCC)Oc2cc(OC)cc(OC)c2C(=O)C1c1ccccc1 (stereo not given),.,.,.,-9%,?,-2%
O=C1NC[C@@H](CCCCN2C[C@H](Cc3ccccc3)N(Cc3ccccc3)C(=O)C2=O)N(Cc2ccccc2)C1=O,4,.,.,-7%,.,-8%
Cc1ccc2oc(C(=O)Nc3ccc(S(=O)(=O)N4CCCC(C)C4)cc3)cc(=O)c2c1 (stereo not given),.,.,.,8.2µM*,4%,16µM*
COc1ccccc1NC(=O)CSCc1ccc([N+](=O)[O-])cc1,7,9,2%,-10%,2%,-28%
O=C(CBr)N1CCc2ccccc2C(c2ccccc2)C1 (stereo not given),15,-1,-6%,2.6µM*,.,2.6µM*
NS(=O)(=O)c1ccc(NC(=S)N2CCC(Cc3ccccc3)CC2)cc1,-62*,-15,?,?,.,11%
CC(=O)c1nnn(-c2ccc([N+](=O)[O-])cc2C)c1C,21,-16,5%,-1%,6%,1%
CCN(C(=O)c1cccs1)c1nc(-c2ccc(OC)cc2)cs1,-20,-8,?,?,.,-3%
Cc1cc2cc(C=C(C#N)C#N)c(Cl)nc2cc1C,-100*,-16,?,7.3µM*,3%,7.3µM*
COC(=O)C1(C(C[N+](=O)[O-])c2ccc(C)cc2)C(=O)NCC1c1ccco1 (stereo not given),-5,18,8%,?,.,?
COc1ccc(/C=N/Nc2nc(N3CCCC3)nc(N3CCCC3)n2)cc1O,10,12,?,?,4%,-22%
Cc1ccc(N2C(=O)CC(C)(C)CC2=O)cc1Cl,8,7,2%,1%,.,10%

# Screening results from PubChem.
